Data reported in the supplement of paper PMC11006884.
About 6,500 targets were measured; listed, in parts, are those with a hit and a random draw of the rest. About 2% of all pairs of compound and target were hits.

Each target was assayed with COC(=O)C#Cc1ccccc1 [methyl 3-phenylpropiolate] (assay: log2 ratio of iodoacetamide-alkyne labeling of the cysteine site, DMSO over compound (competition); higher = stronger covalent engagement of the cysteine by the compound, active = 1 or more). Settings: 500 µM; treatment time 1 h; system: HEK293T cell lysate.
Procedure, shortened: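 The log2 competition ratio per cysteine is defined as mean reporter intensity in control channels over mean reporter intensity in compound channels. Lysate from HEK293T cells (2 mg/mL) received electrophile (500 µM) or vehicle for 1 h at ambient temperature, followed by iodoacetamide alkyne for 1 h. Samples were clicked to sCIP-TMT reagents, pooled, trypsin-digested overnight at 37 °C, streptavidin-enriched, acid-eluted and run on Orbitrap Eclipse LC-MS/MS with FAIMS, with quantification in FragPipe. Three replicates with duplicate channels were used, and any cysteine quantified in only one replicate was excluded.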

Chain of UniProt Q8WYP5 (Q8WYP5 whole entry, looked up): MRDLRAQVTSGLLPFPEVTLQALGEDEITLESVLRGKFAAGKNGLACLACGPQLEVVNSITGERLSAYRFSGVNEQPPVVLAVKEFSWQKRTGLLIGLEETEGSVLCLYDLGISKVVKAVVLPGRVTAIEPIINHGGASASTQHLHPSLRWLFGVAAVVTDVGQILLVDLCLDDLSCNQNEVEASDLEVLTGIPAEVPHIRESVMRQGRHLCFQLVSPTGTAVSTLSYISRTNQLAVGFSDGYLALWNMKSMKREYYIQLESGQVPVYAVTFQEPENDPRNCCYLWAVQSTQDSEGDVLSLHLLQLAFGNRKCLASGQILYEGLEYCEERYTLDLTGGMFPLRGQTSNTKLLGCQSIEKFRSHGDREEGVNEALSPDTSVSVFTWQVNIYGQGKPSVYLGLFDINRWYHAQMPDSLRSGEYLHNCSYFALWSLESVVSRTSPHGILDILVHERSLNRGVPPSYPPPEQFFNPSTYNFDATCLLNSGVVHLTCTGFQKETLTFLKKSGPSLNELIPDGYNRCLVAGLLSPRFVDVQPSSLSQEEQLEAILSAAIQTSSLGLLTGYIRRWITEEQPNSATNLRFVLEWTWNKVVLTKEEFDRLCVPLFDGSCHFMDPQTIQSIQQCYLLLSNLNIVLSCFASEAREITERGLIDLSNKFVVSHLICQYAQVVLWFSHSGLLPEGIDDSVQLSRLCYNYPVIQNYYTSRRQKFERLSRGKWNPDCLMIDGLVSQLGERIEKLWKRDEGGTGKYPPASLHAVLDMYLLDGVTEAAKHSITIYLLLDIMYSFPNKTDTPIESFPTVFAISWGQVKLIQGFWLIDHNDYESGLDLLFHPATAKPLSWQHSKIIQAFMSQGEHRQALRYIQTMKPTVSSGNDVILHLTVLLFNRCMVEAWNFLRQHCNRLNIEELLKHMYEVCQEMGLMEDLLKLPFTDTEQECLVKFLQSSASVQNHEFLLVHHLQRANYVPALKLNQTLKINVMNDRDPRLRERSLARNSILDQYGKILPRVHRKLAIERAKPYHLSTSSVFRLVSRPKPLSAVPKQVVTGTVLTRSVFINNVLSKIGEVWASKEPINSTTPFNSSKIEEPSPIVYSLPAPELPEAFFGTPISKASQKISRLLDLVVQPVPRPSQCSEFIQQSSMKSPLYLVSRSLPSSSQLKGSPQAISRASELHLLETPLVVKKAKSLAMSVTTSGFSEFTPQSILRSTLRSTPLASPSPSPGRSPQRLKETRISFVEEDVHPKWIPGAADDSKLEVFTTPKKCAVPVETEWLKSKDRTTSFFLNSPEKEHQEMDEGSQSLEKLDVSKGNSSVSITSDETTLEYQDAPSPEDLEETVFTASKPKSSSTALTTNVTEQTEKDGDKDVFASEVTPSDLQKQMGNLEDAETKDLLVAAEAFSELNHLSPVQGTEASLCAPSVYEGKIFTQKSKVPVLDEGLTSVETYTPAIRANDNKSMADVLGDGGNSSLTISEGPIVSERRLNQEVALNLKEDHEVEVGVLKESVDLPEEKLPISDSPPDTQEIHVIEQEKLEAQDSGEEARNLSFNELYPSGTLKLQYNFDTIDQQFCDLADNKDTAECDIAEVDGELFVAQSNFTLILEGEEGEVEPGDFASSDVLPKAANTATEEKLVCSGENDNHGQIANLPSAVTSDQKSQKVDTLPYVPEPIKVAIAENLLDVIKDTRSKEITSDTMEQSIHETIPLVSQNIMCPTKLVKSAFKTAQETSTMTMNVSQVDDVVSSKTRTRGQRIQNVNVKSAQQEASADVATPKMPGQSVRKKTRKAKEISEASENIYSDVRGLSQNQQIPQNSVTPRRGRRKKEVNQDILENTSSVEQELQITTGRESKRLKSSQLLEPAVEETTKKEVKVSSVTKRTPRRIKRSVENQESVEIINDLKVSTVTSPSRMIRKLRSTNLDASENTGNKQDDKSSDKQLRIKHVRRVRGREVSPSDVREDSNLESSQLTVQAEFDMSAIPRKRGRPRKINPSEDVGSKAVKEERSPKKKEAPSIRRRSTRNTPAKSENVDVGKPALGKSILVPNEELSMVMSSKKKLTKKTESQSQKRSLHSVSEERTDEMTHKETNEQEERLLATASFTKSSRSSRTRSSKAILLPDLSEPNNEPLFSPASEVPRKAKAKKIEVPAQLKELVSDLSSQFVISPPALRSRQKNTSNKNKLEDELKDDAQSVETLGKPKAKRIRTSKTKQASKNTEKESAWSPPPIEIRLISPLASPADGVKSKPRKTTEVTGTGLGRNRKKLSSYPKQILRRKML
Chain of UniProt Q92598 (Q92598 whole entry, looked up): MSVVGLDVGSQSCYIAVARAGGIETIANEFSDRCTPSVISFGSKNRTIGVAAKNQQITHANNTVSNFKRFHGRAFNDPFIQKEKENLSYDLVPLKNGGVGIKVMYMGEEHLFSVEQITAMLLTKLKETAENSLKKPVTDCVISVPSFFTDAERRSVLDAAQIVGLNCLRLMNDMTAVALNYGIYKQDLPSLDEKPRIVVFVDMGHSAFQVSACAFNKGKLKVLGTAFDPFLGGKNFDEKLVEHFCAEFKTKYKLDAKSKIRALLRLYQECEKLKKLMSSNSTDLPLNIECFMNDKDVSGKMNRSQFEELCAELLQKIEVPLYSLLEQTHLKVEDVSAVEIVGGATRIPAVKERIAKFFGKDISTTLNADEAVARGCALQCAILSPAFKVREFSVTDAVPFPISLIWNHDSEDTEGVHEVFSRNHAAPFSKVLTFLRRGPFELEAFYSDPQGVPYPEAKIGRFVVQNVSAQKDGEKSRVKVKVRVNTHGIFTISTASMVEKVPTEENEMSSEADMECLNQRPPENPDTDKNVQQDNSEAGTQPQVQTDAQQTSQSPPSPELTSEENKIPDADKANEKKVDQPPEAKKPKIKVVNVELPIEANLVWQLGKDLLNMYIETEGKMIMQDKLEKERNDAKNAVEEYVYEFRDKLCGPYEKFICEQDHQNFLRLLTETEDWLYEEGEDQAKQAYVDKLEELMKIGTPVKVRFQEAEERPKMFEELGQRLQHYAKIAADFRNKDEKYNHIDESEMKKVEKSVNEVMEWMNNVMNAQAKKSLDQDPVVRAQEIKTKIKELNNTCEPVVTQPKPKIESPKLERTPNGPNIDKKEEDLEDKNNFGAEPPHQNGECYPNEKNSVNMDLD
Chain of UniProt Q96AB3 (Q96AB3 whole entry): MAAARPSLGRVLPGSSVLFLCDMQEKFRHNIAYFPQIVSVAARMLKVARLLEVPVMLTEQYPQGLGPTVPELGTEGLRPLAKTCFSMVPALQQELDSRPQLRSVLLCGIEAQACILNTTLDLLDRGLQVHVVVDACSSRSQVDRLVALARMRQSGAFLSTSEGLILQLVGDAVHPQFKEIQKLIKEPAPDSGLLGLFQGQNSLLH
Chain of UniProt Q8IU81 (Q8IU81 whole entry, looked up): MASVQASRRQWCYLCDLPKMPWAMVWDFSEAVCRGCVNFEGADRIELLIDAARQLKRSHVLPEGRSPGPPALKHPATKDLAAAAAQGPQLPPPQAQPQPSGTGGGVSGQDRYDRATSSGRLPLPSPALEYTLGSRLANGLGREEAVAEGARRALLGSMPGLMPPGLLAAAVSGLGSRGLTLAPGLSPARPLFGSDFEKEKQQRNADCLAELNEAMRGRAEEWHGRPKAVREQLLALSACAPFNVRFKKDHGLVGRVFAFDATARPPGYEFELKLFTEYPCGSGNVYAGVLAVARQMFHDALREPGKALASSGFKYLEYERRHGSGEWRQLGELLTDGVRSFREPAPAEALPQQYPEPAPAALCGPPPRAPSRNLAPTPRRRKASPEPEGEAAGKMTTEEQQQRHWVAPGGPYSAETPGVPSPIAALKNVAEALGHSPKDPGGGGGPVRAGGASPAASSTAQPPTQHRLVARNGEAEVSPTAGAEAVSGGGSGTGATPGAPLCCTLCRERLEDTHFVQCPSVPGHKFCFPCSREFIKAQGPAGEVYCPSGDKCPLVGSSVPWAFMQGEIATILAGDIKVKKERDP
Chain of UniProt Q9BRF8 (Q9BRF8 whole entry): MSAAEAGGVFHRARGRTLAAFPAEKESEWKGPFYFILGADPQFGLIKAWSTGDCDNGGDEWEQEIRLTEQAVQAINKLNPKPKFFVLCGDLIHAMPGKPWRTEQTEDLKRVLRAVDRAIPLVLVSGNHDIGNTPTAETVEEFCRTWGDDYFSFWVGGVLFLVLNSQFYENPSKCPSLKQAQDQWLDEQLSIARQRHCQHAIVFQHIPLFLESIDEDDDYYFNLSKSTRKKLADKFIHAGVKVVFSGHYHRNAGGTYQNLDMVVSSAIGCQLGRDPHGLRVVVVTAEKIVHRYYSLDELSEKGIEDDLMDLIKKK
Chain of UniProt Q99538 (Q99538 whole entry): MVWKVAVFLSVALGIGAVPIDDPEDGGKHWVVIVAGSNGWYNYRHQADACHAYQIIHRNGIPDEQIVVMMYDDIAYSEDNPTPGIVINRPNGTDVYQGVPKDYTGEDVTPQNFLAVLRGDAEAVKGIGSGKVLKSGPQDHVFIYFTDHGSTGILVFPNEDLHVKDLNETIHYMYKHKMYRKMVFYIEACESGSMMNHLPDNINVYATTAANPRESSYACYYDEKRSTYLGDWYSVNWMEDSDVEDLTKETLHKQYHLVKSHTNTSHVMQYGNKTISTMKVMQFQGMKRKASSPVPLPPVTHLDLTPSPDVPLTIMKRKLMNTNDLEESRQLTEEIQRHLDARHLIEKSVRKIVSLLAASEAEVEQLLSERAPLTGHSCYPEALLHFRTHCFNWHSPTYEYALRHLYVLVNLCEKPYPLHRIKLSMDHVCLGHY
Chain of UniProt Q96GX2 (Q96GX2 whole entry): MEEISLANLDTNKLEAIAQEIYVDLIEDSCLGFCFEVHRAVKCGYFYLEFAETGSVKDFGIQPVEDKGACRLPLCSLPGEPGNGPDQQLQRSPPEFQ

Row | Target | log2 ratio of iodoacetamide-alkyne labeling
1 | UniProt Q96BD8_C10 | 0.363 (inactive)
2 | UniProt Q9BSH4_C112 | -0.152 (inactive)
3 | PTCD3 C642 (UniProt Q96EY7) | 0.535 (inactive)
4 | ATRIP C74 (UniProt Q8WXE1) | 0.563 (inactive)
5 | RSBN1L C280 (UniProt Q6PCB5) | 0.649 (inactive)
6 | AKAP1 C376 (UniProt Q92667) | 1.15 (active)
7 | ATXN7L3B C75 (UniProt Q96GX2) | 1.03 (active)
8 | ANKRD40 C209 (UniProt Q6AI12) | 0.466 (inactive)
9 | PARG C515 (UniProt Q86W56) | 1.16 (active)
10 | CPPED1 C54 (UniProt Q9BRF8) | 1.01 (active)
11 | HSPH1 C650 (UniProt Q92598) | 0.025 (inactive)
12 | ZFYVE16 C292 (UniProt Q7Z3T8) | 0.185 (inactive)
13 | AHCTF1 C521 (UniProt Q8WYP5) | 1.16 (active)
14 | UniProt Q7Z4H7_C885 | 0.286 (inactive)
15 | LGMN C219 (UniProt Q99538) | 0.865 (inactive)
16 | IRF2BP1 C363 (UniProt Q8IU81) | 0.0738 (inactive)
17 | ISOC2 C84 (UniProt Q96AB3) | 0.179 (inactive)
18 | LPCAT1 C216 (UniProt Q8NF37) | 0.211 (inactive)
19 | CEP135 C316 (UniProt Q66GS9) | 0.0231 (inactive)
20 | UniProt Q8NB37_C154 | 0.389 (inactive)
21 | UniProt Q6ZS17_C1137 | 0.0366 (inactive)
22 | GIGYF2 C289 (UniProt Q6Y7W6) | -0.00206 (inactive)
